Laboratory results taken from PubChem BioAssay (NCI).
This is part of a sample that, as a whole, favours compounds with a hit. Of some 79,000 tested, about 15% had one in any assay. Calls of active or inactive are those of the source. No stated cut-off is given here; in the data, active means growth inhibition above about 70%; inactive means the rest.

Columns and labels:
[1] = NCI Yeast Anticancer Drug Screen. Data for the rad50 strain (AID 155);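 further: 0% = growth of vehicle-only cultures of the same strain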; conditions: S. cerevisiae rad50 strain growth inhibition; at 50.0 µM; hits give high values
Method in brief: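 A DNA repair-deficient yeast mutant serves as the test organism; compound-induced growth inhibition is calculated against vehicle-treated cells.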

[2] = NCI Yeast Anticancer Drug Screen. Data for the mec2-1 strain (AID 157); conditions: S. cerevisiae mec2-1 strain, at 50.0 µM, hits give high values
Method in brief: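 Test agents were screened against the mec2-1 yeast strain, with defined DNA repair or cell cycle alteration. Growth was scored as inhibition against vehicle-only controls.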

[3] = NCI Yeast Anticancer Drug Screen. Data for the sgs1 mgt1 strain (AID 161);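 further: 0% = growth of cultures given vehicle only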; conditions: S. cerevisiae sgs1 mgt1 strain, at 50.0 µM, hits give high values
Method in brief: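 Inhibition of yeast growth, normalised to vehicle-treated controls, is reported for a strain bearing genetic alterations in DNA damage repair.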

[4] = NCI Yeast Anticancer Drug Screen. Data for the cln2 rad14 strain (AID 165);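 further: 0% = growth equal to vehicle treated cultures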; conditions: S. cerevisiae cln2 rad14 strain, at 50.0 µM, hits give high values
Method in brief: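 Growth of compound-exposed yeast (cln2 rad14 genotype) measured and expressed as inhibition relative to vehicle.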

[5] = NCI Yeast Anticancer Drug Screen. Data for the bub3 strain (AID 167); conditions: S. cerevisiae bub3 mutant strain, at 50.0 µM, hits give high values
Method in brief: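 Inhibition values come from growth of compound-treated mutant yeast normalised to vehicle-treated controls.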

[6] = NCI Yeast Anticancer Drug Screen. Data for the mlh1 rad18 strain (AID 175); conditions: S. cerevisiae mlh1 rad18 strain growth inhibition; at 50.0 µM; hits give high values
Method in brief: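 In this whole-cell yeast screen, a strain with altered DNA damage repair is challenged with compound, and its growth is measured against matched vehicle-treated controls.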

Measured: growth inhibition

COc1cc(C(C)S(=O)(=O)c2ccc(C)cc2)ccc1O (configuration not stated)
inactive: [1] -2.95% | [2] -9.3% | [3] 8.65% | [4] 6.5% | [5] 3.2% | [6] 9.45%

CCCCOC(=O)NC(C)=O
inactive: [1] -14.1% | [2] -18.9% | [3] -15.2% | [4] -11.6% | [5] -1.55% | [6] -16.1%

CCN(CC)c1ccc(/C=C2\SC(=S)NC2=O)cc1
inactive: [1] 2.95% | [2] 4.65% | [3] 27.6% | [4] 9.95% | [5] 9.35% | [6] 7.75%

CC(C)OP(=O)(CCC(=O)C1(O)CCC2C3CCC4=CC(=O)CCC4(C)C3CCC21C)OC(C)C (configuration not stated)
inactive: [1] 11.4% | [2] 4.25% | [3] 10.3% | [4] 3.25% | [5] 0.65% | [6] -8.6%

COC1(NS(=O)(=O)c2ccc(C)cc2)CC1
inactive: [1] -43.8% | [2] -25.2% | [3] -12.1% | [4] -39.1% | [5] 10.4% | [6] -3.85%

CCCCOC(=O)NC(=O)c1cn(CCSCCOC(=O)NCCCCCCNC(=O)OCCSCCn2cc(C(=O)NC(=O)OCCCC)c(=O)[nH]c2=O)c(=O)[nH]c1=O
inactive: [1] -15.2% | [2] -12.5% | [3] -9.55% | [4] 2.15% | [5] -15.9% | [6] -15.4%

COc1cc2[nH]c(-c3ccccc3)cc(=O)c2c(OC)c1OC
inactive: [1] -11.3% | [2] -3.65% | [3] -8% | [4] 0.25% | [5] 8.85% | [6] 3.35%

O=S(=O)(Nc1nccs1)c1ccc(NCc2c3ccccc3nc3ccccc23)cc1
inactive: [1] 62.2% | [2] 54.7% | [3] 42.3% | [4] 30% | [5] 17.7% | [6] 49.5%

c1ccc(C(c2ccc3c(c2)CCCC3)C(c2ccccc2)(c2ccccc2)c2ccccc2)cc1 (configuration not stated)
inactive: [1] -0.05% | [2] -0.05% | [3] 4.7% | [4] 16.5% | [5] -3.65% | [6] 25.4%

Cc1ccc(N=Cc2ccccc2O)cc1.[Co]
inactive: [1] -18.9% | [2] 14.9% | [3] -2.75% | [4] 14.2% | [5] 1.45% | [6] -11.1%

NC(=O)c1csc(Nc2csc(N)n2)n1
inactive: [1] -6.05% | [2] -15.5% | [3] -6.35% | [4] -13.6% | [5] 18.8% | [6] -26.6%

O/N=C1/C(=C/c2ccc(F)cc2)CCCC1C(NO)c1ccc(F)cc1 (configuration not stated)
inactive: [1] -3.9% | [2] -22.1% | [3] -8.05% | [4] 3.35% | [5] -6% | [6] -17.7%

CC(C)CCCC(C)C1CCC2C3CC=C4CC(C(=O)O)CCC4C3CCC12C (configuration not stated)
inactive: [1] 26.8% | [2] 21.6% | [3] 14.1% | [4] 21.2% | [5] -3.5% | [6] 22.6%

COc1cc([C@@H]2c3cc4c(cc3[C@H](OC(=O)CCCC(=O)O)[C@H]3COC(=O)[C@H]23)OCO4)cc(OC)c1OC
inactive: [1] 26.2% | [2] 23.2% | [3] 38.5% | [4] 32.3% | [5] 10.9% | [6] 33.6%

Cc1cc(=O)c2c(ccc3c(=O)cc(C)[nH]c32)[nH]1
inactive: [1] -56.8% | [2] -21.2% | [3] -14.3% | [4] -52.2% | [5] -3.1% | [6] 3.25%

CC1=CC(=O)C(CCC#N)C(C)(C)C1 (configuration not stated)
inactive: [1] -8.6% | [2] -17.9% | [3] -1.75% | [4] -36.9% | [5] 5.85% | [6] -0.4%

O=[N+]([O-])c1nccn1CCCl
inactive: [1] 20.1% | [2] -3.75% | [3] 2.35% | [4] -26.1% | [5] -9.85% | [6] -1.7%

Ic1ccccc1/C=C/c1ccccn1
inactive: [1] 14.6% | [2] 11.3% | [3] 28.7% | [4] -54.6% | [5] 31.8% | [6] -0.2%

NC(CCCCC(N)C(=O)c1ccccc1)C(=O)c1ccccc1 (configuration not stated)
inactive: [1] -11.9% | [2] -7.45% | [3] -4.85% | [4] -15.9% | [5] 1.55% | [6] 3.25%

O=C/C(=C(/Br)I)c1ccccc1
inactive: [1] 5.25% | [2] 2.85% | [3] 24.9% | [4] 8.7% | [5] 8.7% | [6] -27.1%

CC(=O)OCC1OC(n2cnc3c(N)ncnc32)CC1OC(C)=O (configuration not stated)
inactive: [1] -1.7% | [2] -1.75% | [3] -1.25% | [4] -47.5% | [5] 15.5% | [6] -18.6%

COc1ccc2[nH]c(C(F)(F)F)cc(=O)c2c1
inactive: [1] 9.4% | [2] 11.7% | [3] 5.2% | [4] -7.95% | [5] 4.65% | [6] 14.8%

CCOC(=O)Cc1nc(Cl)c2c(C)c(C)sc2n1
inactive: [1] 29.8% | [2] 5.6% | [3] 6.9% | [4] 20.2% | [5] 24.9% | [6] 40.5%

C=CCOCc1ccc(C(C)(C)CC(C)(C)C)cc1
inactive: [1] -5.25% | [2] 13.5% | [3] 8.6% | [4] -75.5% | [5] 16.1% | [6] 15.7%

Cc1[nH]n(C(=N)N)c(=O)c1CCO
inactive: [1] -7.15% | [2] 11.6% | [3] -18.6% | [4] -6.35% | [5] 2% | [6] -50.7%

CC(=O)Nc1ccc(N=Nc2cccc(C)c2)cc1C
inactive: [1] -1.6% | [2] -1.6% | [3] 10.1% | [4] -13.1% | [5] 2.4% | [6] -7.2%

CC(=O)Oc1c(C(C)(C)C)cc([N+](=O)[O-])c(C)c1[N+](=O)[O-]
active: [1] 97% | [2] 97.3% | [3] 94.9% | [4] 74.2% | [5] 94% | [6] 95.2%

COC(=O)NC(Nc1ccc(Cl)cc1Cl)(C(F)(F)F)C(F)(F)F
inactive: [1] 44.6% | [2] 6.7% | [3] 12.2% | [4] 20.6% | [5] 30.1% | [6] 16.6%

CCOc1ccccc1NC(=O)C1CCCCC1C(=O)O (configuration not stated)
inactive: [1] 14.2% | [2] 16.7% | [3] 14.6% | [4] 25.6% | [5] 12.7% | [6] 7.8%

O=C(Nc1ccc(Cl)cc1)Nc1nnc(-c2ccc(-c3nnc(NC(=O)Nc4ccc(Cl)cc4)o3)cc2)o1
inactive: [1] 28.4% | [2] 0.4% | [3] 26.4% | [4] -34.3% | [5] 18% | [6] 21.6%

Clc1ccc2c(c1)C(Nc1cc3c4ccccc4ccc3c3ccccc13)c1cc(Cl)cc(Cl)c1-2 (configuration not stated)
inactive: [1] 51.2% | [2] -1.25% | [3] 22.6% | [4] 21.1% | [5] 9.3% | [6] 12.2%

CC1(C)C=C(S(=O)(=O)c2ccccc2)Oc2ccccc2O1
inactive: [1] 15.3% | [2] 8% | [3] 24.2% | [4] 9.2% | [5] 47.8% | [6] 31.9%

CC[N+](C)(CC)CCOC(=O)C(c1ccccc1)C(O)C1CCCCC1 (configuration not stated)
inactive: [1] 29.8% | [2] -5.45% | [3] 3.8% | [4] 17.3% | [5] -0.3% | [6] 8.75%

NC(=O)NC(=O)Cc1ccc(N)cc1
inactive: [1] 4.6% | [2] -9.1% | [3] 1.9% | [4] 1.1% | [5] 4% | [6] -4.9%

Cc1cc(=O)n2[nH]nnc2n1
inactive: [1] 10.5% | [2] 17.6% | [3] 26.4% | [4] 13.2% | [5] 12.5% | [6] 14.2%

CC(=O)OC1C(=O)OC(=O)C1OC(C)=O (configuration not stated)
inactive: [1] 9.6% | [2] 0.9% | [3] 8.1% | [4] 5.25% | [5] 6.05% | [6] -3.85%

C=CCNC(=O)N(CCC)CCCCC(NC(C)=O)C(=O)NCc1ccccc1 (configuration not stated)
inactive: [1] 11.5% | [2] 7.5% | [3] -8.4% | [4] 18.6% | [5] 8.75% | [6] 4.35%
